Structures are written as SMILES. Active and inactive are the calls of the source. Entries that show only a call come without a potency. Calls come from the whole dose curve; as a rule, active = well fitted curve in the direction sought with a large enough effect in the repeat runs; inconclusive = weak or mixed curves; inactive = flat fitted curve, though single readings scatter.

The first test can be described thus: qHTS assay to test for compound auto fluorescence at 590 nm (red) in HEK293 cell free culture (AID 720683). Particulars: cell-free medium autofluorescence, Ex540/Em590 red; series mostly up to 46 µM. An outline of the steps:
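Tox21 10K library compounds were pinned into cell-free DMEM with 10% FBS and fluorescence was read at excitation 540 nm. Activity is expressed as Rose Bengal sodium equivalency.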
As to `S=C1SCN(Cc2ccccc2)CN1Cc1ccccc1`, the Potency entry was “inactive”. For `CC(C)CCCC(C)NC(C)C` (configuration not stated), the Potency entry was “inactive”.

With `CC[C@H]1OC(=O)[C@H](C)[C@@H](O[C@H]2C[C@@](C)(OC)[C@@H](O)[C@H](C)O2)[C@H](C)[C@@H](O[C@@H]2O[C@H](C)C[C@H](N(C)C)[C@H]2O)[C@](C)(O)C[C@@H](C)[C@@H]2N[C@@H](COCCOC)O[C@@H]([C@H]2C)[C@]1(C)O`, the Potency entry is “inactive”. Take `C[C@H](CCCC(C)(C)O)[C@H]1CC[C@H]2[C@@H]3CC=C4C[C@@H](O)CC[C@]4(C)[C@H]3CC[C@]12C`: the Potency entry was “inactive”. Same read-out and setting: the entry for `COc1ccc(/C=C/C(=O)OCCC(C)C)cc1` is “inactive”; for `O=C(NNCNNC(=O)c1ccncc1)c1ccncc1` it is “inactive”; for `Cc1ccccc1` it is “inactive”. Turning to `C=C1C(=C/C=C2\CCC[C@]3(C)[C@@H]([C@H](C)/C=C/[C@H](C)C(C)C)CC[C@@H]23)C[C@@H](O)C[C@@H]1O`, the Potency result was “inactive”.

In the case of `CC[C@H](C)[C@H]1O[C@]2(CC[C@@H]1C)C[C@@H]1C[C@@H](C/C=C(\C)[C@@H](O[C@H]3C[C@H](OC)[C@@H](O[C@H]4C[C@H](OC)[C@@H](O)[C@H](C)O4)[C@H](C)O3)[C@@H](C)/C=C/C=C3\CO[C@@H]4[C@H](O)C(C)=C[C@@H](C(=O)O1)[C@]34O)O2`, the Potency entry was “inactive”. On the same count and under the same terms, the entry for `O=C(O)[C@@H](O)[C@H](O)[C@H](O)[C@@H](O)C(=O)O` (tested in a mixture with another compound) is “inactive”. Regarding `CCCCC[C@H](O)/C=C/[C@H]1[C@H](O)CC(=O)[C@@H]1CCCCCCC(=O)O`, the Potency entry was “inactive”. As for `O=P(O)(O)OC[C@H](O)CO`, the Potency result is “inactive”. As to `Cn1c(O)c(N=NC(N)=S)c2ccccc21`, the Potency entry was “inactive”. In the case of `CCCC(=O)O[C@]1(C(=O)COC(=O)CC)[C@@H](C)C[C@H]2[C@@H]3CCC4=CC(=O)C=C[C@]4(C)[C@@]3(F)[C@@H](O)C[C@@]21C`, the Potency entry was “inactive”. `CO[C@H]1C[C@H](O[C@H]2[C@H](C)[C@@H](O[C@@H]3O[C@H](C)C[C@H](N(C)C)[C@H]3OC(C)=O)[C@@H](C)C[C@]3(CO3)C(=O)[C@H](C)[C@@H](OC(C)=O)[C@@H](C)[C@@H](C)OC(=O)[C@@H]2C)O[C@@H](C)[C@@H]1OC(C)=O`: the Potency entry is “inactive”. As for `CCN(CC)c1ccc(C(=C2C=CC(=[N+](CC)CC)C=C2)c2ccccc2)cc1`, the Potency entry is “inactive”. On to `CC(=O)O[C@H]1C[C@@H]2CC[C@@H]3[C@H](CC[C@@]4(C)[C@H]3C[C@H](N3CC[N+](C)(C)CC3)[C@@H]4OC(C)=O)[C@@]2(C)C[C@@H]1N1CC[N+](C)(C)CC1`, for which the Potency entry is “inactive”. On the same count and under the same terms, the entry for `COc1cc(-c2ccc(-[n+]3nc(-c4ccccc4)nn3-c3ccc([N+](=O)[O-])cc3)c(OC)c2)ccc1-[n+]1nc(-c2ccccc2)nn1-c1ccc([N+](=O)[O-])cc1` is “inactive”. Consider `Cn1nnnc1SCC1=C(C(=O)O)N2C(=O)[C@@H](NC(=O)[C@H](OC=O)c3ccccc3)[C@H]2SC1`, for which the Potency result is “inactive”. Take `Cn1cc(NC(=O)c2cc(NC(=O)c3cc(NC=O)cn3C)cn2C)cc1C(=O)NCCC(=N)N`: the Potency entry was “inactive”. For the compound `O=P(O)(O)OC[C@H]1O[C@](O)(COP(=O)(O)O)[C@@H](O)[C@@H]1O`, the Potency entry is “inactive”. For the compound `C#C[C@]1(O)CC[C@H]2[C@@H]3CCC4=CCCC[C@@H]4[C@H]3C(=C)C[C@@]21CC`, the Potency entry is “inactive”. `CN=C1C=CC(=C(c2ccc(N(C)C)cc2)c2ccc(N(C)C)cc2)C=C1`: the Potency result is “inactive”.

Another test can be described thus: qHTS assay to test for compound auto fluorescence at 590 nm (red) in HepG2 cell free culture (AID 720684). Particulars: cell-free medium autofluorescence, red 540/590 nm; series mostly up to 46 µM. The method in brief:
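Readout: intrinsic compound fluorescence at 590 nm emission after 540 nm excitation, scaled to Rose Bengal sodium. Matrix was cell-free MEM with 10% FBS; DMSO vehicle wells served as control.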
`CC(C)(C)CC(C)(C)c1cc(Cc2cc(C(C)(C)CC(C)(C)C)cc(-n3nc4ccccc4n3)c2O)c(O)c(-n2nc3ccccc3n2)c1`: the Potency result is “inactive”. `CCCC(=O)N1CCCN(c2nc(N)c3cc(OC)c(OC)cc3n2)CC1`: the Potency entry is “inactive”. Consider `COCC1=C(C(=O)OC(C)OC(=O)OC(C)C)N2C(=O)[C@@H](NC(=O)/C(=N\OC)c3csc(N)n3)[C@H]2SC1` (some centres not stated), for which the Potency result is “inactive”. `CN1CCC(OC(=O)C(Oc2ccc(Cl)cc2)Oc2ccc(Cl)cc2)CC1`: the Potency result is “inactive”. As to `CC(C)[C@@H](C)/C=C/[C@@H](C)[C@H]1CC[C@H]2/C(=C/C=C3\C[C@@H](O)CC[C@@H]3C)CCC[C@]12C`, the Potency result was “inactive”. On the same count and under the same terms, the entry for `O=C1c2ccccc2C(=O)C1c1ccc(Cl)cc1` is “inactive”; for `O=C(CCCN1CCC(n2c(=S)[nH]c3ccccc32)CC1)c1ccc(F)cc1` it is “inactive”; for `CC1(C)[C@@H]2CC[C@@]1(C)[C@H](OC(=O)CSC#N)C2` it is “inactive”. Regarding `CN1CCC(CN2c3ccccc3Sc3ccccc32)C1` (configuration not stated), the Potency result is “inactive”. On to `CC(C)Cc1ccc([C@@H](C)C(=O)NS(C)(=O)=O)cc1`, for which the Potency result was “inactive”. Consider `CC(C)N1CCN(c2ccc(OC[C@H]3CO[C@](Cn4cncn4)(c4ccc(Cl)cc4Cl)O3)cc2)CC1`, for which the Potency result is “inactive”. Consider `Cc1ccc(C2(O)CCN(CCCC(=O)c3ccc(F)cc3)CC2)cc1`, for which the Potency result is “inactive”. `CCN(CC)CCOCCOC(=O)C(CC)(CC)c1ccccc1`: the Potency result was “inactive”.

`CCC(=O)c1ccc2c(c1)N(CCCN1CCN(CCO)CC1)c1ccccc1S2`: the Potency entry was “inactive”. Consider `O=S(O)CNc1ccc(S(=O)(=O)c2ccc(NCS(=O)O)cc2)cc1`, for which the Potency entry is “inactive”. For `CCCCCCCCCCCCCCCCOCCOCCOCCOCCOCCOCCOCCOCCOCCOCCOCCOCCOCCOCCOCCOCCOCCOCCOCCOCCO`, the Potency result is “inactive”. As for `S=C1SCN(Cc2ccccc2)CN1Cc1ccccc1`, the Potency result was “inactive”. On the same count and under the same terms, the entry for `CC(C)CCCC(C)NC(C)C` (configuration not stated) is “inactive”; for `CC[C@H]1OC(=O)[C@H](C)[C@@H](O[C@H]2C[C@@](C)(OC)[C@@H](O)[C@H](C)O2)[C@H](C)[C@@H](O[C@@H]2O[C@H](C)C[C@H](N(C)C)[C@H]2O)[C@](C)(O)C[C@@H](C)[C@@H]2N[C@@H](COCCOC)O[C@@H]([C@H]2C)[C@]1(C)O` it is “inactive”. On the same count and under the same terms, the entry for `C[C@H](CCCC(C)(C)O)[C@H]1CC[C@H]2[C@@H]3CC=C4C[C@@H](O)CC[C@]4(C)[C@H]3CC[C@]12C` is “inactive”; for `COc1ccc(/C=C/C(=O)OCCC(C)C)cc1` it is “inactive”; for `O=C(NNCNNC(=O)c1ccncc1)c1ccncc1` it is “inactive”.

Take `Cc1ccccc1`: the Potency result was “inactive”. On to `C=C1C(=C/C=C2\CCC[C@]3(C)[C@@H]([C@H](C)/C=C/[C@H](C)C(C)C)CC[C@@H]23)C[C@@H](O)C[C@@H]1O`, for which the Potency entry is “inactive”.

Take `CC[C@H](C)[C@H]1O[C@]2(CC[C@@H]1C)C[C@@H]1C[C@@H](C/C=C(\C)[C@@H](O[C@H]3C[C@H](OC)[C@@H](O[C@H]4C[C@H](OC)[C@@H](O)[C@H](C)O4)[C@H](C)O3)[C@@H](C)/C=C/C=C3\CO[C@@H]4[C@H](O)C(C)=C[C@@H](C(=O)O1)[C@]34O)O2`: the Potency result is “inactive”. As for `O=C(O)[C@@H](O)[C@H](O)[C@H](O)[C@@H](O)C(=O)O` (tested in a mixture with another compound), the Potency entry is “inactive”. With `CCCCC[C@H](O)/C=C/[C@H]1[C@H](O)CC(=O)[C@@H]1CCCCCCC(=O)O`, the Potency result was “inactive”. `O=P(O)(O)OC[C@H](O)CO`: the Potency entry was “inactive”.

`Cn1c(O)c(N=NC(N)=S)c2ccccc21`: the Potency entry was “inactive”. In the case of `CCCC(=O)O[C@]1(C(=O)COC(=O)CC)[C@@H](C)C[C@H]2[C@@H]3CCC4=CC(=O)C=C[C@]4(C)[C@@]3(F)[C@@H](O)C[C@@]21C`, the Potency entry was “inactive”. Take `CO[C@H]1C[C@H](O[C@H]2[C@H](C)[C@@H](O[C@@H]3O[C@H](C)C[C@H](N(C)C)[C@H]3OC(C)=O)[C@@H](C)C[C@]3(CO3)C(=O)[C@H](C)[C@@H](OC(C)=O)[C@@H](C)[C@@H](C)OC(=O)[C@@H]2C)O[C@@H](C)[C@@H]1OC(C)=O`: the Potency result was “inactive”. For `CCN(CC)c1ccc(C(=C2C=CC(=[N+](CC)CC)C=C2)c2ccccc2)cc1`, the Potency result was “inactive”. Consider `CC(=O)O[C@H]1C[C@@H]2CC[C@@H]3[C@H](CC[C@@]4(C)[C@H]3C[C@H](N3CC[N+](C)(C)CC3)[C@@H]4OC(C)=O)[C@@]2(C)C[C@@H]1N1CC[N+](C)(C)CC1`, for which the Potency result is “inactive”.

Turning to `COc1cc(-c2ccc(-[n+]3nc(-c4ccccc4)nn3-c3ccc([N+](=O)[O-])cc3)c(OC)c2)ccc1-[n+]1nc(-c2ccccc2)nn1-c1ccc([N+](=O)[O-])cc1`, the Potency result is “inactive”. For the compound `Cn1nnnc1SCC1=C(C(=O)O)N2C(=O)[C@@H](NC(=O)[C@H](OC=O)c3ccccc3)[C@H]2SC1`, the Potency entry was “inactive”. Consider `Cn1cc(NC(=O)c2cc(NC(=O)c3cc(NC=O)cn3C)cn2C)cc1C(=O)NCCC(=N)N`, for which the Potency result was “inactive”. The same measure, in the same setting: the entry for `O=P(O)(O)OC[C@H]1O[C@](O)(COP(=O)(O)O)[C@@H](O)[C@@H]1O` is “inactive”.

`C#C[C@]1(O)CC[C@H]2[C@@H]3CCC4=CCCC[C@@H]4[C@H]3C(=C)C[C@@]21CC`: the Potency result was “inactive”. In the case of `CN=C1C=CC(=C(c2ccc(N(C)C)cc2)c2ccc(N(C)C)cc2)C=C1`, the Potency result is “inactive”.

For the origin of these results see PubChem BioAssay (Tox21).
